# Measurements as given in the supplement of paper PMC8728848.
# Only a selection was taken, and the strongest signals are over-represented in it overall.
# B1: CD23 (Homo sapiens) (protein)
# chain: MELQVSSGFVCNTCPEKWINFQRKCYYFGKGTKQWVHARYACDDMEGQLVSIHSPEEQDFLTKRASHTGSWIGLRNLDLKGEFIWVDGSHVDYSNWAPGEPTSRSQSEDCVMMRGSGRWNDAFCDRKLGAWVCDRLATCTPPASEGSAESMGPDSRPDPDGRLPTPSAPLHS
# Experiments:
# Test in all cases: glycan array binding signal (z-score within array); higher = stronger binding
# Conditions in all cases: glycan notation: IUPAC condensed, linker removed; mutation: H213R,G256S
# Fuc(a1-2)Gal = molecular target: Fuc(a1-2)Gal
# Outline: (§1)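 Glycan array binding is given as a within-array Z-score, which can be read as non-binding when negative. The arrays, 3228 of them, came from the Consortium for Functional Glycomics database and were retained only where the protein sequence was available. Z-scores were averaged across arrays of the same protein sequence at different concentrations or buffers and across linkers.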
# Fuc(a1-2)Gal(b1-3)GalNAc = molecular target: Fuc(a1-2)Gal(b1-3)GalNAc
# Outline: as §1
# Fuc(a1-2)Gal(b1-4)Glc6S = molecular target: Fuc(a1-2)Gal(b1-4)Glc6S
# Outline: as §1
# [1] = molecular target: Fuc(a1-2)Gal(b1-4)[Fuc(a1-3)]GlcNAc(b1-3)Gal(b1-4)[Fuc(a1-3)]GlcNAc(b1-3)Gal(b1-4)[Fuc(a1-3)]GlcNAc
# Outline: as §1
# [2] = molecular target: Fuc(a1-2)[GalNAc(a1-3)]Gal(b1-4)[Fuc(a1-3)]GlcNAc
# Outline: as §1
# Fuc(a1-3)GlcNAc = molecular target: Fuc(a1-3)GlcNAc
# Outline: as §1
# [3] = molecular target: Fuc(a1-3)[Gal(b1-4)]GlcNAc(b1-4)Gal(b1-4)[Fuc(a1-3)]GlcNAc
# Outline: as §1
# Gal(a1-4)Gal(b1-4)Glc = molecular target: Gal(a1-4)Gal(b1-4)Glc
# Outline: as §1
# Gal(a1-4)GlcNAc = molecular target: Gal(a1-4)GlcNAc
# Outline: as §1
# Gal3S(b1-3)GalNAc = molecular target: Gal3S(b1-3)GalNAc
# Outline: as §1
# [4] = molecular target: Gal3S(b1-4)[Fuc(a1-3)]Glc
# Outline: as §1
# Gal3S6S(b1-4)GlcNAc6S = molecular target: Gal3S6S(b1-4)GlcNAc6S
# Outline: as §1
# Gal6S(b1-4)Glc6S = molecular target: Gal6S(b1-4)Glc6S
# Outline: as §1
# Glc(b1-6)Glc = molecular target: Glc(b1-6)Glc
# Outline: as §1
# Kdn(a2-3)Gal(b1-4)GlcNAc = molecular target: Kdn(a2-3)Gal(b1-4)GlcNAc
# Outline: as §1
# [5] = molecular target: Man(a1-2)Man(a1-3)[Man(a1-2)Man(a1-6)]Man(a1-6)[Man(a1-2)Man(a1-2)Man(a1-3)]Man(b1-4)GlcNAc(b1-4)GlcNAc
# Outline: as §1
# [6] = molecular target: Neu5Ac(a2-3)Gal(b1-3)GalNAc
# Outline: as §1
# [7] = molecular target: Neu5Ac(a2-3)Gal(b1-3)[Neu5Ac(a2-3)Gal(b1-4)]GlcNAc
# Outline: as §1
# [8] = molecular target: Neu5Ac(a2-3)Gal(b1-4)[Fuc(a1-3)]GlcNAc(b1-3)Gal(b1-4)GlcNAc
# Outline: as §1
# [9] = molecular target: Neu5Ac(a2-6)Gal(b1-4)GlcNAc6S
# Outline: as §1
# [10] = molecular target: Neu5Gc(a2-3)Gal(b1-4)GlcNAc
# Outline: as §1
binder,measurement,setting,value
B1,glycan array binding signal (z-score),Fuc(a1-2)Gal,0.42
same,glycan array binding signal (z-score),Fuc(a1-2)Gal(b1-3)GalNAc,0.764
same,glycan array binding signal (z-score),Fuc(a1-2)Gal(b1-4)Glc6S,0.623
same,glycan array binding signal (z-score),[1],1.02
same,glycan array binding signal (z-score),[2],-0.361
same,glycan array binding signal (z-score),Fuc(a1-3)GlcNAc,-0.166
same,glycan array binding signal (z-score),[3],0.007
same,glycan array binding signal (z-score),Gal(a1-4)Gal(b1-4)Glc,-0.15
same,glycan array binding signal (z-score),Gal(a1-4)GlcNAc,0.434
same,glycan array binding signal (z-score),Gal3S(b1-3)GalNAc,-0.308
same,glycan array binding signal (z-score),[4],-0.106
same,glycan array binding signal (z-score),Gal3S6S(b1-4)GlcNAc6S,1.06
same,glycan array binding signal (z-score),Gal6S(b1-4)Glc6S,0.798
same,glycan array binding signal (z-score),Glc(b1-6)Glc,-0.561
same,glycan array binding signal (z-score),Kdn(a2-3)Gal(b1-4)GlcNAc,-0.386
same,glycan array binding signal (z-score),[5],0.376
same,glycan array binding signal (z-score),[6],-0.283
same,glycan array binding signal (z-score),[7],-0.301
same,glycan array binding signal (z-score),[8],0.869
same,glycan array binding signal (z-score),[9],-0.002
same,glycan array binding signal (z-score),[10],0.062
